According to PubChem BioAssay (NCATS):
Inconclusive results are not listed. A number with no mark means an inactive call. Calls come from the whole dose curve; as a rule, active = well fitted activation curve with a large enough effect; inconclusive = small, poorly fitted or top-dose-only effect; inactive = no such curve, though single readings can be large or run the other way.

The compounds below were run against Cellular tumor antigen p53 (Homo sapiens) (UniProt P04637) (assay: Primary qHTS for small molecule compounds that upregulate eGFP-tagged delta133p53alpha (in N-terminal) cells. (AID 2060322;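 note: series mostly up to about 56 µM; 0% = DMSO vehicle and 100% = reference activator; nearly all actives have a fitted effect of over 75% in size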)). Details: NCI-H358 eGFP-delta133p53alpha fluorescence, 24 h; activation: hits give high values.
Sequence of Cellular tumor antigen p53 (Homo sapiens) (P04637 whole entry, looked up): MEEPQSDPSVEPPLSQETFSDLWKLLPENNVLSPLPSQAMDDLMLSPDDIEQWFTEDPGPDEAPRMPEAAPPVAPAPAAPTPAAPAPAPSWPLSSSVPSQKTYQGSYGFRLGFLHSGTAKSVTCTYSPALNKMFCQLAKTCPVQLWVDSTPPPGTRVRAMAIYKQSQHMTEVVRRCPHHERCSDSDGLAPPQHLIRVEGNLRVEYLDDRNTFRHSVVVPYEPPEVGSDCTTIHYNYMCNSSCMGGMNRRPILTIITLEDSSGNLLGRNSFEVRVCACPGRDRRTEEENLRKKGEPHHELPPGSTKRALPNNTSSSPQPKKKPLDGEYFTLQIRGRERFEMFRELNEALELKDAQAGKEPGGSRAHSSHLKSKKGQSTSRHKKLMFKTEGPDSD
Outline: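 NCI-H358 cells pre-induced 24 h with 10 ng/ml doxycycline to express N-terminal eGFP-delta133p53alpha, then dosed 24 h at 37C without doxycycline; fixed, Hoechst-stained, GFP intensity by laser scanning cytometry, normalized to DMSO (0%) and 57.5 uM 5-azacytidine (100%).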

Compound | activation
C=C1CC[C@@]2(OC1)O[C@H]1CC3[C@@H]4CC=C5C[C@@H](O)C[C@@H](O[C@@H]6OC[C@H](O)[C@H](O)[C@H]6O[C@@H]6O[C@@H](C)[C@H](O)[C@@H](O)[C@H]6O)[C@]5(C)C4CC[C@]3(C)[C@H]1[C@@H]2C (some centres not stated) | -26%
Cn1c(=O)n(-c2ccc(C(C)(C)C#N)cc2)c2c3cc(C#Cc4cccnc4)ccc3ncc21 | 26.8%
C/C=C(\C)C(=O)O[C@H]1[C@@H](O[C@]2(COC(=O)CC(C)C)O[C@H](COC(=O)C(C)CC)[C@@H](OC(C)=O)[C@@H]2O)O[C@H](COC(C)=O)[C@@H](O)[C@@H]1O (some centres not stated) | 9.16%
CCCCCOc1ccc(C2SC(=O)NC2=O)cc1OCC (configuration not stated) | 2.33%
C=C1CC/C=C(/C(=O)O)CCC2C1CC2(C)C (configuration not stated) | -4.58%
C=CC(C)(C)c1[nH]c2ccccc2c1C[C@@H]1NC(=O)[C@H](Cc2c[nH]c3ccccc23)NC1=O | 6.25%
CC(C)CC1(C(=O)OCc2ccc(O[C@@H]3O[C@H](CO)[C@@H](O)[C@H](O)[C@H]3O)cc2)CC(=O)OC(C(=O)O)CC(=O)OCC2OC(O1)C(OC(=O)/C=C/c1ccc(O)cc1)C(O)C2O (some centres not stated) | 3.05%
COc1ccc(/C=C/C(=O)O[C@@H]2[C@@H](O)[C@H](C)O[C@@H](OC3C4C=COC(O[C@@H]5O[C@H](CO)[C@@H](O)[C@H](O)[C@H]5O)C4C4(CO)OC34)[C@@H]2O)cc1OC (some centres not stated) | -13%
CC(C)CC(=O)OC[C@H]1O[C@@](COC(=O)CC(C)C)(O[C@H]2O[C@H](CO)[C@@H](O)[C@H](O)[C@H]2O)[C@@H](OC(=O)CC(C)C)[C@@H]1OC(=O)CC(C)C | -0.763%
C[C@H]1[C@H](C)CC[C@]2(C(=O)O[C@@H]3O[C@H](CO)[C@@H](O)[C@H](O)[C@H]3O)CC[C@]3(C(=O)O)C(=CCC4[C@@]5(C)CC[C@H](O[C@@H]6O[C@H](CO)[C@@H](O)[C@H](O)[C@H]6O)C(C)(C)C5CC[C@]43C)[C@H]12 (some centres not stated) | 2.68%
N[C@H]1C[C@H]1c1ccc(-c2cccc(O)c2)cc1 | 1.67%
COC(=O)c1cc(Br)cnc1N1CCC(NC2CCCCC2)C(O)C1 (configuration not stated) | -10.3%
CC1OC(O[C@@H]2[C@@H](O)[C@H](OC(=O)[C@]34CCC(C)(C)C[C@H]3C3=CCC5[C@@]6(C)CC[C@H](O[C@@H]7O[C@H](C(=O)O)[C@@H](O)[C@H](O[C@@H]8OC[C@@H](O)[C@H](O)[C@H]8O)[C@H]7O[C@@H]7O[C@H](CO)[C@H](O)[C@H](O)[C@H]7O)[C@@](C)(C=O)C6CC[C@@]5(C)[C@]3(C)C[C@H]4O)O[C@H](C)[C@@H]2OC2OC(C)C(OC3OCC(O)C(O)C3O)C(O)C2O)C(O)C(O)C1O (some centres not stated) | -3.57%
COc1ccc(CN2C(=O)C(=O)c3cc(S(=O)(=O)N4CCC[C@H]4COc4cccnc4)ccc32)cc1 | 19.7%
NC(N)=NC(=O)c1cnn(-c2cccc3ncccc23)c1C1CC1 | 25%
CC12CC34CC(O)C5C(CO)(CO)CC(=O)CC5(C)C3CC1C2C4 (configuration not stated) | 5.34%
C/C1=C\C[C@]2(C)C(=O)C(O)=C([C@H](C)CO)[C@H]2C/C=C(\C)[C@@H](O)CC/C(C)=C/CC1 | -6.11%
COC(=O)C1=CO[C@@H](O[C@@H]2O[C@H](CO)[C@@H](O)[C@H](O)[C@H]2O)/C(=C\CO)[C@@H]1CC(=O)OCCc1ccc(O)cc1 | -20.6%
C[C@@H]1C[C@H]2O[C@@]3(O[C@@H]2C(C)(C)O)C(O)[C@@]2(C)C4CCC5C(C)(C)[C@@H](O[C@H]6OC[C@H](O)[C@@H](O)[C@@H]6O)CC[C@@]56C[C@@]46CC[C@]2(C)C13 (some centres not stated) | -26.7%
CC(=O)OC1C(OC(=O)c2ccccc2)C2C(C)(C)CC(=O)CC2(C)C23CCC(C)(C2)C(O)CC13 (configuration not stated) | -22.3%
CC1(C)C2CC[C@]3(C)C(C(=O)C=C4[C@H]5C[C@@](C)(C(=O)O)CC[C@]5(C)CC[C@]43C)[C@@]2(C)CC[C@@H]1O (some centres not stated) | 6.87%
CC(C)CC(=O)OC[C@H]1O[C@@](COC(=O)CC(C)C)(O[C@H]2O[C@H](CO)[C@@H](O)[C@H](O)[C@H]2OC(=O)CC(C)C)[C@@H](OC(=O)CC(C)C)[C@@H]1O | -7.14%
